Assay outcomes as filed in PubChem BioAssay.
Sampled rows, rich in hits. Any-hit rate of the full collection: about 1.6%.
KCNQ2 pot: potentiators of rat KCNQ2 potassium channel | Potassium voltage-gated channel subfamily KQT member 2 (Rattus norvegicus), O88943 | CHO-K1 KCNQ2, FluxOR thallium flux fluorescence; hits give high values | B-score at 10 µM | 310,000 tested, 0.54% active | AID 2239, 2010;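 active = fluorescence ratio B-score at least 3 SD of library B-scores, with initial fluorescence B-score within 3 of them, cut at about 5.3 in these data; same plate scores as AID 2156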;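 note: B-score of peak minus minimum over baseline fluorescence ratio after K+ and Tl+ stimulus; positive B-score means potentiation of KCNQ2 with more thallium influx and brighter signal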
Target sequence (O88943 whole entry, looked up): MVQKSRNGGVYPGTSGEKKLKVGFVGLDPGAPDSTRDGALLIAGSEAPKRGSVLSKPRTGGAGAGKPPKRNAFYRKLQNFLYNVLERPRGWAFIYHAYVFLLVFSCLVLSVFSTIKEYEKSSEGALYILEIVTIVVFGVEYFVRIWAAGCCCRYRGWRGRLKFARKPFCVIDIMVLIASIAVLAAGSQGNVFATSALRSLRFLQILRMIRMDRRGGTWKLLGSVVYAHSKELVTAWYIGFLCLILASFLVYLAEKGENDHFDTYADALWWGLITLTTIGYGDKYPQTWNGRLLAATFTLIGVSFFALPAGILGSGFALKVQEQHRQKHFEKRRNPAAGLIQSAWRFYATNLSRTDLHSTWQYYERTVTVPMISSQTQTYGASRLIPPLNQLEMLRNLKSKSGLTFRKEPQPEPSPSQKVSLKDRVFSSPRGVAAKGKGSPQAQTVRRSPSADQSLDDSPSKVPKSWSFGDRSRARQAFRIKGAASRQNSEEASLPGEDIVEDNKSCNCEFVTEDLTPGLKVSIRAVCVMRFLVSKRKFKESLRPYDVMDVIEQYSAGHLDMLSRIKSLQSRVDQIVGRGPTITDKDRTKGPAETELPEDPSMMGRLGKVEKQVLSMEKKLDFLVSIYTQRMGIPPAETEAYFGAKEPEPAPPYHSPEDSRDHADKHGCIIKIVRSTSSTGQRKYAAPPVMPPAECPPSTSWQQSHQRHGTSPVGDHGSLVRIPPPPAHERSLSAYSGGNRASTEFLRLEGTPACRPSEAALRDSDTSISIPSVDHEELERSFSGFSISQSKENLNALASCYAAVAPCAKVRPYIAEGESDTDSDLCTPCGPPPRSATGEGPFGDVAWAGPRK
KCNQ2 block: rat KCNQ2 potassium channel inhibitors, primary screen, cell-based, CHO-K1, FluxOR thallium flux, B-score; Potassium voltage-gated channel subfamily KQT member 2 (Rattus norvegicus), O88943; 20 min; hits give low values; B-score at 10 µM; 310,000 tested, 1.1% active;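 active = fluorescence ratio B-score at most minus 3 library SDs, with starting brightness B-score within 2 library SDs, cut at about -5.5 in these data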
KCNQ2 inh conf: rat KCNQ2 potassium channel inhibitors, confirmation, cell-based, thallium flux; shares compounds with KCNQ2 block; AID 493025, 2011; KCNQ2-expressing cells, inhibition; hits give low values; activity change, negative = inhibition, % at 10 µM; 1,000 tested, 57% active
KCNQ1 spec: human KCNQ1 channel inhibition, counter-screen for KCNQ2 inhibitor project, cell-based, FluxOR thallium flux; shares compounds with KCNQ2 block; KCNQ1-expressing cells, FluxOR thallium flux fluorescence; hits give low values; activity change, negative = inhibition, % at 10 µM; 1,000 tested, 15% active;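 active = activity change at least 3 SD of negative controls below their mean in both duplicate wells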;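 note: CHO cells stably transfected with KCNQ1 and depolarized by potassium stimulus; peak minus minimum fluorescence over baseline after thallium addition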
CHO parental ctr: thallium flux change in parental CHO cells, counter-screen for KCNQ2 inhibitor project | shares compounds with KCNQ2 block | hits give low values | activity change, % at 10 µM | 1,000 tested, 14% active
KCNQ2 patch conf: rat KCNQ2 channel inhibitors, confirmation, cell-based, automated patch clamp, single concentration. shares compounds with KCNQ2 block. KCNQ2-expressing cells, automated patch clamp current. calls only at 10 µM. 550 tested, 49% active
Hits are given with their value; 0 = inactive; - = not tested or not shown; + = active, no number. Unless noted, the rule behind the calls is not given here.

SMILES	KCNQ2 pot	KCNQ2 block	KCNQ2 inh conf	KCNQ1 spec	CHO parental ctr	others
CSc1nc2c(c(=O)[nH]1)C(c1cccc(Cl)c1)CC(=O)N2 (stereo not given)	0	0	-	-	-
C/C=C/C(=O)Nc1cccc(C(F)(F)F)c1	0	0	-	-	-
Cc1ccc(NC2=C/C(=N\S(=O)(=O)c3cccs3)c3ccccc3C2=O)c(C)c1	-	0	-	-	-
COc1ccc(CN2C(=O)c3ccccc3C2=O)cc1C(=O)O	-	0	-	-	-
Cc1ccc(C(c2nnnn2C2CCCCC2)N(C)C2CCCCC2)cc1 (stereo not given)	0	-8.3	0	0	0
COc1ccc(C(=O)CCN2CCc3cc(OC)c(OC)cc3C2)cc1	0	-9.6	-32%	0	0	KCNQ2 patch conf=0
Cc1cccc(NC(=S)NCCc2ccc3c(c2)OCCO3)c1C	-	0	-	-	-
Clc1nnc(N/N=C/c2ccccc2)c2ccccc12	0	0	-	-	-
O=[N+]([O-])c1nn(-c2ccc3c(c2)OCCO3)n(O)c1=NC1CCCCC1	0	0	-	-	-
COC(=O)/C(=C\Nc1ccc(Cl)cc1Cl)NC(=O)c1ccc(OC)cc1	-	0	-	-	-
CCC(=O)OCc1c(C(F)(F)F)nn(C)c1Sc1ccc(Cl)cc1	-	0	-	-	-
Cc1cc(C)c2oc(=O)cc(CN3CCCCC3)c2c1	0	0	-	-	-
O=C(Nc1ccc2c(c1)OCCO2)c1cc2sccc2n1Cc1ccccc1	-	0	-	-	-
Cc1ccc(-n2c(-c3ccc(Br)cc3)c[n+]3c2CCc2ccc4cccnc4c2-3)cc1	0	-12	-45%	-36%	-30%
CC1CN(C(=O)c2cc(-c3ccc(Cl)s3)nc3ccccc23)CC(C)O1 (stereo not given)	0	-8.5	-33%	0	0	KCNQ2 patch conf=+
Cc1nc2c(C)cccn2c1/C(O)=C1\C(=O)C(=O)N(CCN(C)C)C1c1ccccc1 (stereo not given)	-	0	-	-	-
COc1ccc2c(C)cc(SCc3c(C)noc3C)nc2c1	0	-10.4	0	0	0
CCOc1ccc(N2CC(C(=O)NNC(=O)c3ccc(Br)cc3)CC2=O)cc1 (stereo not given)	0	0	-	-	-
Cc1cc(NC(=O)CCC(=O)N(Cc2cccs2)C(C)(C)C(=O)NC2CCCCC2)no1	0	0	-	-	-
S=C(NCc1ccccc1)NC1CCCCC1	0	0	-	-	-
Cc1cc(-c2nnc(-c3ccccc3)c(-c3ccccc3)n2)c(C)o1	0	-9.87	0	0	0
Cc1nn(-c2ccccc2)c(C)c1N	0	0	-	-	-
Cc1ccc(/C=N/n2c(COc3ccccc3)n[nH]c2=S)cc1	-	0	-	-	-
Cn1nc([N+](=O)[O-])nc1Sc1nnnn1-c1ccc(C(=O)O)cc1	0	0	-	-	-
O=C(Nc1ccccc1C(F)(F)F)c1cc2ncc(CCCl)cn2n1	0	0	-	-	-
SMILES	KCNQ2 pot	KCNQ2 block	KCNQ2 inh conf	KCNQ1 spec	CHO parental ctr	others
COc1ccc(NC(=O)c2c(-c3ccccc3)noc2C)c(OC)c1	-	0	-	-	-
CC1=C(/C=C/C(=O)O)C(C)(C)CCC1	0	0	-	-	-
O=C(OCc1ccccc1)/C(=C/c1cccc(Br)c1)NC(=O)c1ccco1	0	-9.6	-25%	0	0	KCNQ2 patch conf=+
COC(=O)c1cn(NC(=O)c2cccc(N(C)C)c2)c(=O)c2ccccc12	0	-7.8	-45%	-36%	-30%	KCNQ2 patch conf=+
CCC(=O)N1CCN(c2ccccc2NC(=O)COc2cccc(C)c2)CC1	0	-10.4	-28.0%	0	0	KCNQ2 patch conf=+
CCOC(=O)C1=C(N)Oc2ccc3ccccc3c2C1c1ccc(O)c(OC)c1 (stereo not given)	-	0	-	-	-
COc1cc(/C=N/N2CCN(Cc3ccccc3)CC2)cc(OC)c1OC(C)=O	-	0	-	-	-
Cc1ccc(C(C)C)c(Oc2cnccn2)c1	-	0	-	-	-
c1ccc(CCNc2nc(-c3ccccn3)nc3ccccc23)cc1	0	-8.6	-29%	0	0	KCNQ2 patch conf=0
